Sm TGR inh: qHTS Assay for the Inhibitors of Schistosoma Mansoni Peroxiredoxins; hit rate 3% among 360,000; Potency, µM (highest dose often 114 µM), inactives show at the top dose activity change, negative = inhibition, actives largely listed as inhibitors; purified TGR, DTNB reduction, TNB absorbance 405 nm; note: potency is the fitted concentration of half-maximal effect; % is set by controls: 0 for no effect and ±100 for the full control effect; nearly all actives have a fitted effect of over 60% in size
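First, TGR (20 nM dispensed) and NADPH were mixed with compound. Second, a 15 min room-temperature incubation followed. Third, further NADPH and then DTNB were added to start the reaction. Finally, TNB absorbance was monitored kinetically.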
Cycloheximide cs: Cycloheximide Counterscreen for Small Molecule Inhibitors of Shiga Toxin | cell reporter, cycloheximide protein synthesis inhibition counterscreen | max response, % | hit rate 12% among 300,000; in the data active = max response mostly above about 13%, no sharp cut-off; inactive = mostly below about 14%; note: read at 38.3 µM for the half of the compounds with a filed dose; 0% is about no effect
Shiga inhibitor: A qHTS for Small Molecule Inhibitors of Shiga Toxin; Vero cells, Shiga toxin protein synthesis inhibition reporter; inhibition, % at 38.7 µM; hit rate 9.2% among 290,000; AID 2315, 2010; in the data active = inhibition mostly above about 28%, no sharp cut-off; inactive = mostly below about 43%; note: 0% is about no effect
Tb PYK inh: qHTS of Trypanosoma Brucei Inhibitors; pyruvate kinase (Trypanosoma brucei), Q57TT1; TbPYK enzyme, Kinase-Glo Plus ATP luminescence, 45 min; Potency, µM (top dose mostly 76.8 µM), for the others: at the top dose activity, negative = inhibition, usual class: inhibitors; hit rate 0.12% among 410,000; note: potency is the fitted concentration of half-maximal effect; % is set by controls: 0 for no effect and ±100 for the full control effect; nearly all actives have a fitted effect of over 50% in size
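TbPYK + substrate in 50 mM TEA pH 7.2, 100 mM KCl, 10 mM MgCl2, 0.05% BSA, 0.01% Tween-20; cpd pinned; ADP 130 uM final; 45 min RT; Kinase-Glo Plus 10 min; luminescence endpoint.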
LmPK inhibitor: qHTS Assay for Inhibitors of Leishmania Mexicana Pyruvate Kinase (LmPK) | Q27686 | purified LmPK, Kinase-Glo ATP luminescence, 1 h | Potency, µM (doses to about 57.5 µM), for the others: top-dose activity change, negative = inhibition, usual class: inhibitors | hit rate 0.37% among 290,000 | AID 1721, 2009; note: potency is the fitted concentration of half-maximal effect; % is set by controls: 0 for no effect and ±100 for the full control effect
Target sequence (Q27686 whole entry, looked up): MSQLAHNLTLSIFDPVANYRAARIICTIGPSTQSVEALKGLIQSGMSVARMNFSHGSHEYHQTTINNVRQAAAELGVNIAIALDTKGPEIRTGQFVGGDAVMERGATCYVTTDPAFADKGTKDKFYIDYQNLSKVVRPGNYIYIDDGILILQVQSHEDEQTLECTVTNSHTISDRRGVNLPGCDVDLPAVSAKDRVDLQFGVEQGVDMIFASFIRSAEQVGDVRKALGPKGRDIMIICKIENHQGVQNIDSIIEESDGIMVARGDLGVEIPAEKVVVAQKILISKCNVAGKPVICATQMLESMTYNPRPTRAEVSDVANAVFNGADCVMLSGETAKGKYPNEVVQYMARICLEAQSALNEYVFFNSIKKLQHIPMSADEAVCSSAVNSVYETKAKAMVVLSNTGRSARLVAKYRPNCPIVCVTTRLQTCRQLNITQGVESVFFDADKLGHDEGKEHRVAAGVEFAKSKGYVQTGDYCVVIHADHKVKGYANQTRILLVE
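Purified LmPK (0.1 nM) with 0.5 mM PEP and 0.1 mM ADP in imidazole buffer pH 7.2 with MgCl2/KCl, 1 h at room temperature. ATP formed was read by luciferase luminescence and normalized to no-enzyme and uninhibited controls.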
FBPA Giardia inh: qHTS Assay for Inhibitors of Fructose-1,6-bisphosphate Aldolase from Giardia Lamblia; A8B2U2; purified Giardia FBPA; Potency, µM (highest dose often 59.6 µM), without a hit: top-dose activity, negative = inhibition, actives largely listed as inhibitors; hit rate 0.71% among 290,000; note: potency is the fitted concentration of half-maximal effect; % is set by controls: 0 for no effect and ±100 for the full control effect; nearly all actives have a fitted effect of over 55% in size
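40 nM FBPA preincubated 10 min at RT with compound (up to 57.5 uM final), then substrate plus GAPDH/TPI/NAD/arsenate coupling and diaphorase/resazurin added. Fluorescence read after 20 min at RT, 525/598 nm.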
Numbers without * were called inactive; ? = inconclusive; . = not tested or not shown; ! = a repeat was not active. The sample as a whole holds a higher share of hits than the screen did. Unless noted, calls come from the whole dose curve; as a rule, active = well fitted curve in the direction sought with a large enough effect; inconclusive = small, poorly fitted or top-dose-only effect, or another doubt; inactive = no such curve, though single readings can be large; an effect the other way counts as inactive or inconclusive.

SMILES	Sm TGR inh	Cycloheximide cs	Shiga inhibitor	Tb PYK inh	LmPK inhibitor	FBPA Giardia inh
NC1=Nc2cccc3cccc1c23	-1%	8	-4	7%	-5%	?
CC(C)Cc1cc(C(=O)NCc2ccco2)no1	?	32*	52*	-2%	1%	0%
Cc1ccc(-c2nc(CS(=O)(=O)CC(=O)NCCN3CCCC3)c(C)o2)cc1	-28%	-4	-13	-2%	4%	-16%
O=C(CC1C(=O)OCCN1Cc1ccccc1)Nc1cccc(Cl)c1 (stereo not drawn)	?	.	.	0%	.	.
CC1=C(C(=O)Nc2ccccc2)C(c2ccccn2)n2nc(SCc3ccccc3)nc2N1 (stereo not drawn)	-2%	.	.	1%	.	.
COC(=O)[C@@H]1CCCN1C(=O)CCc1nnc(CCc2c[nH]c3ccccc23)o1	14%	47*	48*	-4%	8%	-3%
CC(=O)Nc1ccc2nc3c(=O)[nH]c(=O)[nH]c3nc2c1	-13%	-2	7	.	.	.
CCn1nc(C(=O)Nc2nc3ccccc3[nH]2)c2ccccc2c1=O	-19%	-3	11	3%	0%	-8%
CCCCc1ccc(-c2nc(NC(=O)C3C4CCC(O4)C3C(=O)O)sc2C)cc1 (stereo not drawn)	-2%	44*	58*	.	1%	-15%
Cc1ccc(C(=O)OCC(=O)NC2CCCCC2)s1	-6%	34*	95*	0%	-3%	1%
CC(C)c1ccc2oc3nc(N)c(C(=O)O)cc3c(=O)c2c1	5%	8	31	?	7.1µM*	?
CC(C)N(c1ccccc1)c1ccc(NC(=S)NCCN(C)C)cc1	-15%	-7	-8	-9%	2%	0%
O=C(CSc1ncn[nH]1)Nc1ccc(OCc2ccccc2)cc1	13%	34*	145*	-4%	1%	0%
Cc1ccc(-c2cc(-c3ccc(C)cc3O)[nH]n2)cc1	9%	41*	51*	-3%	2%	8%
Cn1c(=O)c(C(=O)CCl)c(N)n(Cc2ccccc2)c1=O	7.1µM*	2	-14	1%	1%	-1%
CCCSCCCNC(=O)c1sc2nc(C)cc(C)c2c1-n1cccc1	-10%	.	.	-5%	.	.
CC1Cc2c([nH]c3ccccc23)C2c3ccccc3CN12 (stereo not drawn)	22µM*	3	6	-6%	-3%	-13%
O=S(=O)(c1ccc(-c2cnc(C3CC3)o2)cc1)N1CCN(c2ccc(F)cc2)CC1	6%	.	.	-6%	.	.
COc1ccc(CNC(=S)N/N=C/c2ccc(OC)c(OC)c2)cc1	3%	21*	17	2%	1%	1%
O=C(CNCc1ccc(Cl)cc1)Nc1ccc(C(=O)N2CCCCC2)cc1	4%	-2	-11	37%	0%	?
COc1ccc(-c2coc3cc(O)ccc3c2=O)cc1	.	.	.	9%	.	12%
O=C(c1ccc(C#CC2(O)CCCCC2)cc1)N1CCN(C(c2ccccc2)c2ccccc2)CC1	0%	21*	21	-11%	-2%	-6%
COc1ccc(C)cc1-n1nc2ccccc2n1	22%	26*	54	2%	0%	8%
CN1C(=O)[C@@H]2[C@H](C1=O)[C@@H]1C(=O)Nc3ccccc3C(=O)N1[C@@H]2c1cccc(Br)c1	-8%	.	.	-3%	.	.
Cc1ccccc1C(=O)Nc1ccccc1C(=O)N/N=C\c1ccco1	9%	-6	0	-16%	-11%	-18%
SMILES	Sm TGR inh	Cycloheximide cs	Shiga inhibitor	Tb PYK inh	LmPK inhibitor	FBPA Giardia inh
COc1ccc(-c2noc(-c3ccc(Cl)cc3[N+](=O)[O-])n2)cc1OC	-10%	16*	16	-18%	1%	-5%
CSc1nc(-c2ccc(N(C)C)cc2)c(C#N)c(=O)n1C	4%	25*	42*	-1%	1%	1%
CC1CCCN(C2(O)C(=O)Nc3c(C(F)(F)F)cccc32)C1 (stereo not drawn)	9%	9.4*	24	6%	2%	1%
COc1ccc(C2=C(Nc3ccc(C)cc3)c3ccccc3C2=O)cc1	-3%	1	-13	2%	-4%	0%
CS(=O)(=O)N1CC(C(=O)NN)Oc2ccc(Cl)cc21 (stereo not drawn)	4%	-3	-29	-6%	3%	1%
COc1ccc(C2CC(c3ccccc3OC(C)=O)=NN2C(C)=O)cc1 (stereo not drawn)	-1%	30*	49*	7%	0%	0%
COc1ccc(C(=O)/C=C/C(=O)N(Cc2ccccc2)C(C(=O)NC2CCCCC2)c2ccncc2)c(O)c1 (stereo not drawn)	-2%	-1	-17	0%	0%	-6%
O=C(NNC(=O)c1ccc2ccccc2c1)c1cccc(Cl)c1	.	.	.	-5%	.	.
CC(C)NC(=O)c1cc(-c2ccco2)on1	-1%	32*	106*	-19%	-6%	3%
O=C(Nc1ccc2c(c1)OCO2)C1CC(c2ccccc2Cl)=NO1 (stereo not drawn)	-5%	20	48*	0%	-1%	-1%
O=C(c1ccc(F)cc1)n1nc(-c2ccccc2)nc1NCc1ccc(F)cc1	0%	.	.	-1%	.	.
Cc1c(C(=O)Nc2ccc(-n3c(C)nc4ccccc4c3=O)cc2)cccc1[N+](=O)[O-]	17%	.	.	3%	.	.
N#Cc1c(NC(=O)CSc2nnc(-c3ccccc3)o2)sc2c1CCCC2	-23%	16*	52*	-13%	-8%	1%
Cn1ccc2c(N3CCCCC3)cc3c(c21)C1CCC3O1 (stereo not drawn)	.	.	.	-6%	.	.
O=C(Nc1ccc(Oc2cccnc2)cc1)c1ccccc1F	-23%	26*	64	1%	-7%	-5%
Cc1ccc(OC(=O)c2cc(-c3ccc4c(c3)OCCO4)on2)cc1C	-2%	.	.	-6%	.	.
COc1ccc(N2CCN(CCCn3ccc(NC(=O)OCc4ccccc4)nc3=O)CC2)cc1	.	.	.	2%	.	.
CCN(c1ccccc1C)S(=O)(=O)c1nnc(NC(=O)c2ccco2)s1	20µM*!	-3	-2	0%	-2%	.
O=c1c2c(nc3cc(-c4ccc(F)cc4)[nH]n13)CCC2	-1%	101*	100*	1%	-21%	-12%
Nc1nc(-c2ccc([N+](=O)[O-])cc2)cs1	5%	10	29	6%	2%	0%
O=S(=O)(c1c(F)cccc1F)N1CCN(S(=O)(=O)c2c(F)cccc2F)CC1	.	0	-9	.	.	.
Clc1ccccc1C1Nc2cccc3cccc(c23)N1	18µM*	4	23	5%	-2%	-12%
Cc1cccc(-c2cc3c(nn2)-c2ccccc2C3=O)c1	-2%	30*	48*	-20%	7.1µM*	-27%
CCC(c1n[nH]c(=S)n1-c1ccccc1)N(C)C (stereo not drawn)	8%	-4	-8	?	-22%	?
Cc1nc2nc(NC(=O)c3ccccc3F)[nH]n2c(=O)c1Cl	6%	.	.	-1%	.	.

Screening results: PubChem, National Center for Advancing Translational Sciences (NCATS)
